Measured values taken from PubChem BioAssay (NCATS).
Several values for one entry are separate records, joined by “and”; a condition that tells them apart may be missing. Equal entries are not always repeated. Results filed as inconclusive are left out. A call without a number means that no potency is given here. Activity calls are given as the source filed them. Unless noted, the call rests on the fitted dose curve; in most records, active means well fitted curve in the direction sought with a large enough effect; inconclusive means small, poorly fitted or top-dose-only effect, or another doubt; inactive means no such curve, though single readings can be large; an effect the other way counts as inactive or inconclusive.

Assays:
[1] = biological target: Mitogen-activated protein kinase 10 (Mus musculus) (UniProt Q61831); experiment: JNK3 AlphaScreen Assay (AID 530; active means well fitted curve in either direction with a large enough effect, not every such curve was filed as active;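 further: kinase came from lysate of stimulated human HepG2 cells; signal reports phosphorylation of biotinylated GST-cJun 1-79 at Ser73 with 10 µM ATP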)
Summary of the method: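 Compound titrations were preincubated 15 minutes at room temperature with substrate, antibody and pre-activated JNK3-containing HepG2 lysate. Reactions were started with 10 uM ATP and stopped with EDTA-containing bead buffer for AlphaScreen detection.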

[2] = Cell Viability - Mesenchymal (AID 546);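 further: cells exposed to compound for 40 hours before reading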
Summary of the method: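 AC50 values reflect the drop in intracellular ATP in a human kidney mesenchymal line derived from normal glomeruli. Treatment lasts 40 hr at 37 °C in complete medium, and the signal comes from CellTiter-Glo luminescence.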

[3] = Cellular Toxicity (caspase-3) Jurkat (AID 655); conditions: Jurkat caspase-3 activation, luminescence; caspase-3 activation: at 92.2 µM (top of the series), DMSO = 0%, tamoxifen = 100%;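 further: cells exposed to compound for 16 h at 37 °C before reading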
Summary of the method: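 qHTS in human Jurkat T-cell leukemia line: 16 hr compound treatment at 37 °C, caspase-3/7 activity measured by Caspase-Glo luminescence. AC50 derived from Hill equation.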

[4] = Cellular Toxicity (caspase-3) BJ (AID 658);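 further: cells exposed to compound for 16 hours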
Summary of the method: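 Readout: Caspase-Glo 3/7 luminescence increase in BJ cells after 16 hr treatment at 37 °C. Staurosporine and tamoxifen served as positive controls; AC50 values came from Hill modelling of data normalized to DMSO and 10 uM staurosporine.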

[5] = biological target: Cytochrome P450 3A4 (Homo sapiens) (UniProt P08684); experiment: qHTS Assay for Inhibitors and Substrates of Cytochrome P450 3A4 (AID 884); further: nearly all actives have a fitted effect of over 50% in size; further: potency means the concentration at half of the fitted maximal effect
Summary of the method: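 20 nM human CYP3A4 with 25 uM Luciferin-PPXE (at KM) in 200 mM KPO4, preincubated 10 min with compound; NADPH regeneration started a 60 min RT reaction. Luciferin detected by luminescence, normalized to 57 uM ketoconazole as full inhibition.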

[6] = Cell Viability - LYMP2-001 (AID 921); further: nearly all actives have a fitted effect of over 70% in size
Summary of the method: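 A lymphoblastoid cell line of human origin was treated with library compounds across a concentration series for 24 hours, and viable cell number was estimated from ATP-driven luciferase light output. Hill modeling gave AC50.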

[7] = MultiTox-Fluor Cytotoxicity Assay - LYMP1-002 - Live Cells (AID 955);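 further: cells exposed to compound for 16 hours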
Summary of the method: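 Human lymphoblastoid LYMP1-002 cells, 2500/well, treated 16 h at 37 C in complete medium. Live-cell protease activity via GF-AFC fluorescence (Ex/Em 405/510) after 60 min reagent incubation; AC50 from Hill fits.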

[8] = Cell Viability - LYMP2-005 (AID 967)
Summary of the method: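 Luciferase-based ATP quantitation served as the viability measure in human lymphoblastoid LYMP2-005 cells exposed to test compounds for 24 h at 37 C in complete culture medium. Potency (AC50) was obtained by fitting concentration-response curves with the Hill equation.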

[9] = Cell Viability - LYMP2-015 (AID 971); further: nearly all actives have a fitted effect of over 55% in size
Summary of the method: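 LYMP2-015 human lymphoblastoid cells (2500/well) in complete medium, compound-treated 24 h at 37 C; viability read as cellular ATP by CellTiter-Glo luminescence after 30 min at room temperature. AC50 from Hill-equation fits of qHTS concentration-response data.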

[10] = biological target: Thyroid hormone receptor beta (Homo sapiens) (UniProt P10828); experiment: qHTS assay for small molecule agonists of thyroid hormone receptor beta signaling (AID 588545; calls by dose curve)
Summary of the method: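 Agonist activity was read as beta-lactamase CCF4 fluorescence (405 ex, 460/530 em), scaled between DMSO (0%) and 10 nM T3 (100%), then Hill-fitted for EC50 and efficacy. HEK 293 TR-UAS-bla cells in 2% charcoal/dextran FBS medium were exposed 18 h at 37 C.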

[11] = qHTS assay for small molecule antagonists of retinoid X receptor alpha signaling (AID 588546; active means well fitted inhibition curve with a large enough effect in the signal ratio, with a control signal flat, not every such curve was filed as active; the % refers to the signal ratio;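 further: cells stimulated with 9-cis-retinoic acid as agonist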); conditions: HEK293T RXRa-UAS-bla, beta-lactamase ratio, antagonist mode; measured here: W530 green channel, cytotoxicity proxy
Summary of the method: (§1)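 Beta-lactamase reporter inhibition, read as CCF4 fluorescence ratio (ex 405, em 460/530 nm) after 2 h at RT. HEK293T UAS-bla cells, 2500/well, were stimulated with 9-cis-RA at 500 or 100 nM final alongside test compound for 18 h at 37 C.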

[12] = biological target: Retinoic acid receptor RXR-alpha (Homo sapiens) (UniProt P19793); experiment: as above; conditions: HEK293T RXRa-UAS-bla, beta-lactamase ratio, antagonist mode
Summary of the method: as §1

[13] = biological target: Voltage-gated inwardly rectifying potassium channel KCNH2 (Homo sapiens) (UniProt Q12809); experiment: qHTS Assay for Small Molecule Inhibitors of the Human hERG Channel Activity (AID 588834);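 further: top concentration of the series differs between compounds; lower thallium flux fluorescence means stronger hERG block; nearly all actives have a fitted effect of over 50% in size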
Summary of the method: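 Blockade is seen as reduced FluxOR thallium-flux fluorescence in U2OS cells expressing hERG from a BacMam construct, in Opti-MEM with 2% FCS. Concentration-response data fitted to the Hill equation for AC50.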

[14] = qHTS assay for environmental chemicals that activate the Aryl hydrocarbon Receptor (AhR) signaling pathway (AID 651777); conditions: 1A2-DRE human hepatoma cells, luciferase, 24 h; activation: stronger effect = higher value; further: nearly all actives have a fitted effect of over 15% in size
Summary of the method: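 Human hepatoma 1A2-DRE cells stably carrying a DRE/CYP1A2 promoter–luciferase reporter, 1,200 cells/well, exposed to compound 24 hr at 37 C. Luciferase read by One-Glo luminescence after 30 min at room temperature; increased signal marks AhR activation.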

[15] = biological target: Nuclear receptor subfamily 1 group I member 2 (Rattus norvegicus) (UniProt Q9R1A7); experiment: qHTS assay for small molecule activators of the rat pregnane X receptor (rPXR) signaling pathway (AID 651751; call rule not given here); conditions: rPXR reporter cells, luciferase (One-Glo), 24 h
[16] = qHTS assay for small molecule activators of the human pregnane X receptor (PXR) signaling pathway (AID 720659; call rule not given here)
[17] = Cellular Toxicity (caspase-3) MRC-5 (AID 659);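 further: cells exposed to compound for 16 h at 37 °C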
Summary of the method: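 Concentration-dependent caspase 3/7 activation is measured in human normal lung fibroblasts (MRC-5) following 16-hour treatment. AC50 values come from standard Hill-equation modeling of luminescence normalized to DMSO and 10 uM staurosporine.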

[18] = MultiTox-Fluor Cytotoxicity Assay - LYMP1-001 - Live Cells (AID 947)
[19] = biological target: Nuclear receptor ROR-gamma (Homo sapiens) (UniProt P51449); experiment: qHTS assay for small molecule antagonists of the retinoid-related orphan receptor gamma (ROR-gamma) signaling pathway (AID 651802);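 further: luciferase reporter luminescence driven by ROR response element; nearly all actives have a fitted effect of over 60% in size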
Summary of the method: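 CHO cells with TET-inducible ROR-gamma and RORE-luciferase reporter, dosed then doxycycline-induced. After 16 h at 37C, One-Glo luminescence read; decreased signal indicates antagonism.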

[20] = qHTS assay for small molecule disruptors of the mitochondrial membrane potential - 5 hr assay (AID 651755; calls by dose curve; further: nearly all actives have a fitted effect of over 40% in size)
Summary of the method: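 HepG2, 2,000 cells/well, overnight attach; cpd or DMSO 5 hr, 37C/5% CO2; Mito-MPS 30 min 37C; fluor 490/535 + 540/590 nm.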

Sequence of Nuclear receptor subfamily 1 group I member 2 (Rattus norvegicus) (Q9R1A7 whole entry, looked up): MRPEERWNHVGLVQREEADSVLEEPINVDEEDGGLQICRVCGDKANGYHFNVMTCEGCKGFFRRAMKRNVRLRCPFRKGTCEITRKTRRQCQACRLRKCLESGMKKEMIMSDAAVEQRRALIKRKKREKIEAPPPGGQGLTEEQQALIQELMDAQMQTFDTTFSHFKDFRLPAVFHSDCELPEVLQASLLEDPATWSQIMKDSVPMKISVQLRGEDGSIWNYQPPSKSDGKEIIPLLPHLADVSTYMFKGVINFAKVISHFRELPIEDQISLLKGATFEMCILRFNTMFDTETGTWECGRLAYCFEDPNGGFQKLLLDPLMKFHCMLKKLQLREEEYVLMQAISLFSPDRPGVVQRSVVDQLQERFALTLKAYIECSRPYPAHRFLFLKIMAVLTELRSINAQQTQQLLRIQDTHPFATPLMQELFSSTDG
Sequence of Nuclear receptor ROR-gamma (Homo sapiens) (P51449 whole entry, looked up): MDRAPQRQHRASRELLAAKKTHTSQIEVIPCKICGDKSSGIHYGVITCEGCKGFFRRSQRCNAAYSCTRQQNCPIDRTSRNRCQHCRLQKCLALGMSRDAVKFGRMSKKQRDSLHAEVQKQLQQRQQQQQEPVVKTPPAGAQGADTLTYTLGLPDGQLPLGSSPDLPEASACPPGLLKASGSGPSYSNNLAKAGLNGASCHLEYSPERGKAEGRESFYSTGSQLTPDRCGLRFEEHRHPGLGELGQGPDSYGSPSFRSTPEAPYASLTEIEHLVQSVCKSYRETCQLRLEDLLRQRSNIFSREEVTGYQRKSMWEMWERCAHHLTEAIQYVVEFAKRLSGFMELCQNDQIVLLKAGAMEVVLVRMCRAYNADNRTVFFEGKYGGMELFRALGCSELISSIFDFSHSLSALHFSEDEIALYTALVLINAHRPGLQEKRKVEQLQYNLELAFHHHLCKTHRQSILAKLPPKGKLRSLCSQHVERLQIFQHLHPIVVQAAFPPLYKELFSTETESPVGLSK
Sequence of Retinoic acid receptor RXR-alpha (Homo sapiens) (P19793 whole entry, looked up): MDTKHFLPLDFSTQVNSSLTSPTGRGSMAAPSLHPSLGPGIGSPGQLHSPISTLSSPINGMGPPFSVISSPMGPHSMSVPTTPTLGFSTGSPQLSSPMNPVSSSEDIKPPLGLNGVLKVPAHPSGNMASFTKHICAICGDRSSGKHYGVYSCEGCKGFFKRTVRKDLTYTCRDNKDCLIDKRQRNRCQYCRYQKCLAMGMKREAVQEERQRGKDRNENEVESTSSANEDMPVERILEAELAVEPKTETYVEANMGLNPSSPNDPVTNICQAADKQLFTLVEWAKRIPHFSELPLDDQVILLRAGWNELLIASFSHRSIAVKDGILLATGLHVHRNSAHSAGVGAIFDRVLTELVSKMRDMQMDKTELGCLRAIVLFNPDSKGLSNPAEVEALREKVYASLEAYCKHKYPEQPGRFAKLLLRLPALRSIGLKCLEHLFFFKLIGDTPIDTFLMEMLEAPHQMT
Sequence of Cytochrome P450 3A4 (Homo sapiens) (P08684 whole entry, looked up): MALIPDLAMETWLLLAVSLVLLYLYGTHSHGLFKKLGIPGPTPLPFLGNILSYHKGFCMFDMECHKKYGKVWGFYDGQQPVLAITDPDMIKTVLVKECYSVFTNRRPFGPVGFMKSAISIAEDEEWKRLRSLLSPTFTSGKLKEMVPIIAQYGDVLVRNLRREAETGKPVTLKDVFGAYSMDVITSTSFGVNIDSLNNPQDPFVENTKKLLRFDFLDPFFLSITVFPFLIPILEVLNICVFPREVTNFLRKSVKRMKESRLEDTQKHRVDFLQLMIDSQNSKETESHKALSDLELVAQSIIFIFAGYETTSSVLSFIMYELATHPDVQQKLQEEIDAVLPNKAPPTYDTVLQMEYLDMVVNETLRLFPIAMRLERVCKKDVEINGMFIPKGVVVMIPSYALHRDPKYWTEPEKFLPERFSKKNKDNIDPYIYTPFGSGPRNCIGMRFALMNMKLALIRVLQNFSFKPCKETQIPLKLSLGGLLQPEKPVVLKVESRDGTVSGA
Sequence of Voltage-gated inwardly rectifying potassium channel KCNH2 (Homo sapiens) (Q12809 whole entry, looked up): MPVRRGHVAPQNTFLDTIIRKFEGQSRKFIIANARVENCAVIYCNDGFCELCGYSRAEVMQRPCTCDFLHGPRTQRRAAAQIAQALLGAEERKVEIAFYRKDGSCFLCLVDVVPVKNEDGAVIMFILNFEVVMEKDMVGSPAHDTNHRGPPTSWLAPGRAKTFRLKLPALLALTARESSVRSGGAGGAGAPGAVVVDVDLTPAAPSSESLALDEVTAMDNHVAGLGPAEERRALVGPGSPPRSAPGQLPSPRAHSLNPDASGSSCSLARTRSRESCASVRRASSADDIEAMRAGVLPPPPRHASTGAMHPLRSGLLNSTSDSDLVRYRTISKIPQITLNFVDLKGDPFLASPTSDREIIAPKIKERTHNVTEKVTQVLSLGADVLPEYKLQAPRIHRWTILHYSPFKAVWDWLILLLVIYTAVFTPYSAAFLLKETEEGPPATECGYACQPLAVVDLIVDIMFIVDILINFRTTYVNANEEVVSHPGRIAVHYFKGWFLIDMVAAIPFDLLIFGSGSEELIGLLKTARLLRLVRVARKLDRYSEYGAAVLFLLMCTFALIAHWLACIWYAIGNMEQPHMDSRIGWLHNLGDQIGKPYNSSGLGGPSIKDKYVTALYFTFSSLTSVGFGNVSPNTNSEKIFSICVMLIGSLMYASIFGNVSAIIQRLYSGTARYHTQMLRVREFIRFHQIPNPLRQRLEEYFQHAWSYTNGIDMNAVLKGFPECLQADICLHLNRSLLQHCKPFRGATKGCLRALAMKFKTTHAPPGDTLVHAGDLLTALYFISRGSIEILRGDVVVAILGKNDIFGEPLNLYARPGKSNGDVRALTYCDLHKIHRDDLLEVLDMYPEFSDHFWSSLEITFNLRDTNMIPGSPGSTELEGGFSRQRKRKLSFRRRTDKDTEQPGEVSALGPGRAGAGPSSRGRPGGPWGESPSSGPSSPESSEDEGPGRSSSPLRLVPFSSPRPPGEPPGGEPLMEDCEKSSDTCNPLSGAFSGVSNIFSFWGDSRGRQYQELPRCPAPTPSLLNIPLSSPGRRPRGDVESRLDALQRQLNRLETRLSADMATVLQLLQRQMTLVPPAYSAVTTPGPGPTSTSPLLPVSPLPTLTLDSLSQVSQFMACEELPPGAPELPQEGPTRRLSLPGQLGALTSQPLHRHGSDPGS
Sequence of Thyroid hormone receptor beta (Homo sapiens) (P10828 whole entry, looked up): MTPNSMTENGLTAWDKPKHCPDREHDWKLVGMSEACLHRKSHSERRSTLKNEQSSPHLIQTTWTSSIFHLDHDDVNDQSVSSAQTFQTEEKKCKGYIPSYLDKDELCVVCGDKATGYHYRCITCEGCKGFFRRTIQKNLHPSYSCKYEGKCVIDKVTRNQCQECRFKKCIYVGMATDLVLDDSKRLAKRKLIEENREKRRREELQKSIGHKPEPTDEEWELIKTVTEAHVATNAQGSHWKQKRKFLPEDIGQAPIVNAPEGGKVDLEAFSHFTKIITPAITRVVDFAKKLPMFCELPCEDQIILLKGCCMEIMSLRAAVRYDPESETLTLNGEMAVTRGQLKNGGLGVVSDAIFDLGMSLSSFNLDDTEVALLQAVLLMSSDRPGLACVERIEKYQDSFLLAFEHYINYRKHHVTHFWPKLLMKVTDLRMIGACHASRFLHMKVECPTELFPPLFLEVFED

SMILES	Potency [1]	Potency [2]	caspase-3 activation [3]	outcome [4]	Potency [5]	Potency [6]	outcome [7]	Potency [8]	Potency [9]	Potency [10]	max response [11]	max response [12]	Potency [13]	activation [14]	max response [15]	outcome [16]	outcome [17]	outcome [18]	Potency [19]	Potency [20]
S=C1NCCN1	inactive	inactive	0.9% (inactive)	inactive	inactive	inactive	inactive	inactive	inactive	inactive	-7.1% and 12.2%	-12.1% (inactive) and 9.5% (inactive)	inactive	4.55% (inactive) and -3.06% (inactive)	6.01% (inactive) and -10.7% (inactive)	inactive				
N#CCCC#N		inactive	-0.151% (inactive)	inactive	inactive	inactive	inactive	inactive	inactive	inactive	-8.53%	23.2% (inactive)	inactive	0.758% (inactive)	2.24% (inactive)	inactive	inactive	inactive	inactive	
c1ccc(NNc2ccccc2)cc1		inactive	0.504% (inactive)		inactive	inactive	inactive	inactive	inactive	inactive	-8.78% and -5.97%	1.29% (inactive) and 6.1% (inactive)			12.1% (inactive) and 2.7% (inactive)	inactive	inactive	inactive	inactive	inactive
C=CC(=O)OCC(CC)CCCC (stereo not given)	inactive	inactive	-0.0566% (inactive)	inactive	inactive		inactive	inactive		inactive	-0.0756% and 2.94%	4.48% (inactive) and -16.9% (inactive)	inactive	2.67% (inactive) and -0.331% (inactive)	-2.19% (inactive) and -0.52% (inactive)	inactive		inactive	inactive	inactive
CCOP(=S)(OCC)Oc1nc(Cl)c(Cl)cc1Cl			-1.27% (inactive)		5.01 µM (active)	inactive	inactive	inactive	inactive	inactive	-8.45% [middle of 4 runs]			12% (inactive)	6.81% (inactive) [middle of 4 runs]		inactive	inactive		inactive
Oc1cc(Cl)cc(Cl)c1	inactive		-0.202% (inactive)	inactive	inactive	inactive	inactive	inactive	inactive	inactive	-2.61%	-5.58% (inactive)	inactive	1.21% (inactive)	0.776% (inactive)	inactive	inactive	inactive	inactive	
O=[N+]([O-])CCO		inactive	-0.445% (inactive)	inactive	inactive	inactive	inactive		inactive	inactive	2.49%	-8.95% (inactive)	inactive	-2.02% (inactive)	2.92% (inactive)	inactive	inactive	inactive	inactive	
C=COC(C)=O		inactive			inactive	inactive	inactive	inactive	inactive	inactive	-12.3%	-3.99% (inactive)	inactive	1.36% (inactive)	2.31% (inactive)	inactive	inactive		inactive	inactive
O=C(Cc1ccccc1)OCc1ccccc1		inactive	3.55% (inactive)	inactive	inactive	inactive	inactive	inactive	inactive	inactive	8.24%	-5.19% (inactive)	inactive		-0.53% (inactive)	inactive	inactive	inactive	inactive	inactive
CN(C)C(=O)Nc1ccc(Cl)cc1			-0.0397% (inactive)	inactive	inactive			inactive	inactive	inactive	-7.13% and -6.88%	-0.754% (inactive) and 1.84% (inactive)	inactive	1.83% (inactive) and 5.75% (inactive)	6.29% (inactive) and 10.4% (inactive)	inactive	inactive	inactive	inactive	inactive
CC[N+](=O)[O-]	inactive		1.63% (inactive)		inactive	inactive	inactive	inactive	inactive		-3.61%	5.74% (inactive)	inactive	-0.343% (inactive)	-6.68% (inactive)	inactive	inactive	inactive	inactive	inactive
Cc1cccc(N)c1C	inactive	inactive		inactive	inactive	inactive		inactive	inactive	inactive	-9%	13.5% (inactive)	inactive	0.811% (inactive)	-0.698% (inactive)	inactive	inactive	inactive	inactive	inactive
c1ccc(P(c2ccccc2)c2ccccc2)cc1		inactive	0.655% (inactive)	inactive	inactive	inactive	inactive		inactive	inactive	-7.38%	14.4% (inactive)		0.491% (inactive)	2.64% (inactive)		inactive	inactive	inactive	inactive
O=c1ccc(=O)[nH][nH]1		inactive		inactive	inactive		inactive	inactive	inactive	inactive	-4.32% and 8.97%	-4.77% (inactive) and 2.87% (inactive)	inactive	0.524% (inactive) and -2.54% (inactive)	0.0495% (inactive) and -4.15% (inactive)	inactive	inactive	inactive	inactive	inactive
O=S(=O)(O)F		inactive	1.63% (inactive)	inactive	inactive	inactive	inactive	inactive	inactive	inactive	-2.92%	39.7% (inactive)	inactive	0.54% (inactive)	0.583% (inactive)	inactive		inactive		inactive
